PubChem BioAssay (Tox21)
Values joined by “and” are separate entries in the source; they are usually repeats but may differ in a detail not shown here. Equal entries are not always repeated. Records with an inconclusive call do not appear. Where a structure was tested more than once in an assay, its records may differ in their call. Active and inactive are the calls of the source. Calls follow the shape of the dose curve; as a rule, active = well fitted curve in the direction sought with a large enough effect in the repeat runs; inconclusive = weak or mixed curves; inactive = no such curve, though single readings can be large; an effect the other way counts as inactive or inconclusive.

Experiments:
[1] = Human pregnane X receptor (PXR) small molecule agonists, qHTS cell viability counter screen (AID 1346977); also: nearly all actives have a fitted effect of over 50% in size; also: potency is read from the fitted curve at half-maximal effect
Procedure, shortened: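 Fluorescence read-out (CellTiter-Fluor) of viability in PXR-Luc HepG2 cells, multiplexed with the luciferase agonist read. Compounds in DMSO added after 5hr plating; 24hr total exposure at 37C, 5% CO2.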

[2] = Caspase-3/7 induction in HepG2 cells by small molecules, qHTS assay (AID 1346978); also: nearly all actives have a fitted effect of over 15% in size
Procedure, shortened: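 Wild-type HepG2 cells, 2,000/well, settled 5 hr at 37 C and 5% CO2, then compound-treated for 17 hr; caspase-3/7 activity read by luminescent Caspase-Glo 3/7 after 30 min at room temperature.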

[3] = Caspase-3/7 induction in CHO-K1 cells by small molecules, qHTS cell viability counter screen (AID 1346979); also: nearly all actives have a fitted effect of over 35% in size; also: potency is read from the fitted curve at half-maximal effect
Procedure, shortened: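 CHO-K1 wt, 1,500 cells/well; 5hr pre-incubation 37C/5% CO2; compound pin transfer (DMSO); 16hr exposure; CellTiter-Fluor added, 1hr, fluorescence read.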

[4] = Caspase-3/7 induction in CHO-K1 cells by small molecules, qHTS assay (AID 1346980); also: nearly all actives have a fitted effect of over 15% in size
Procedure, shortened: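 Wild-type CHO-K1 cells exposed to compounds for 17hr at 37 C, 5% CO2. Caspase-3/7 activity then measured by Caspase-Glo 3/7 luminescence after 30min at room temperature.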

[5] = Caspase-3/7 induction in HepG2 cells by small molecules, qHTS cell viability counter screen (AID 1346981); also: nearly all actives have a fitted effect of over 30% in size; also: potency is read from the fitted curve at half-maximal effect; as to activity change, negative = cytotoxicity: series mostly up to about 92 µM
Procedure, shortened: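 Multiplexed with the caspase-3/7 assay: HepG2 cells, 16 hr compound treatment, CellTiter-Fluor viability detection by fluorescence.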

[6] = molecular target: Nuclear receptor subfamily 1 group I member 2 (Homo sapiens) (UniProt O75469); assay: Human pregnane X receptor (PXR) small molecule agonists, qHTS assay (AID 1346982); also: nearly all actives have a fitted effect of over 35% in size; also: potency is read from the fitted curve at half-maximal effect
Procedure, shortened: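 We seeded PXR-Luc HepG2 cells in assay medium containing 5% charcoal-stripped FBS, added compounds 5 hr later, incubated 24 hr, and read luminescence with ONE-Glo reagent.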

[7] = molecular target: Cytochrome P450 2D6 (Homo sapiens) (UniProt P10635); assay: Cytochrome P450 Family 2 Subfamily D Member 6 (CYP2D6) small molecule antagonists: luciferase reporter qHTS assay (AID 1671196); also: nearly all actives have a fitted effect of over 50% in size; also: potency is read from the fitted curve at half-maximal effect; as to activity change, negative = inhibition: series mostly up to about 120 µM
Procedure, shortened: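 Luminescence (RLU), read 20 min after detection reagent, indicated CYP2D6 conversion of proluciferin to luciferin during a 1 h NADPH-dependent reaction at room temperature.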

[8] = molecular target: Cytochrome P450 2C19 (Homo sapiens) (UniProt P33261); assay: Cytochrome P450 Family 2 Subfamily C Member 19 (CYP2C19) small molecule antagonists: luciferase reporter qHTS assay (AID 1671197); also: nearly all actives have a fitted effect of over 65% in size; also: potency is read from the fitted curve at half-maximal effect; as to activity change, negative = inhibition: series mostly up to about 120 µM
Procedure, shortened: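 Luminescent readout of CYP2C19 activity: luciferin product detected 20 min after adding detection reagent. Before that, compound and enzyme-substrate mix preincubated 10 min at room temperature; NADPH-regenerating system started a 1 h, 37C reaction. Ketoconazole as positive control.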

[9] = molecular target: Cytochrome P450 2C9 (Homo sapiens) (UniProt P11712); assay: Cytochrome P450 Family 2 Subfamily C Member 9 (CYP2C9) small molecule antagonists: luciferase reporter qHTS assay (AID 1671198); also: nearly all actives have a fitted effect of over 50% in size; also: potency is read from the fitted curve at half-maximal effect; as to activity change, negative = inhibition: series mostly up to about 120 µM
Procedure, shortened: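 P450-Glo proluciferin substrate with CYP2C9 enzyme; 10 min RT preincubation, then NADPH regeneration 1 h at 37C; luciferin detection reagent 20 min RT, luminescence in relative luminescence units.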

[10] = molecular target: Cytochrome P450 1A2 (Homo sapiens) (UniProt P05177); assay: Cytochrome P450 Family 1 Subfamily A Member 2 (CYP1A2) small molecule antagonists: luciferase reporter qHTS assay (AID 1671199); also: series mostly up to about 120 µM; nearly all actives have a fitted effect of over 50% in size
Procedure, shortened: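 CYP1A2 turnover of a luminogenic substrate was quantified after 1 h with NADPH regeneration at room temperature. Furafylline served as positive control.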

[11] = molecular target: Voltage-gated inwardly rectifying potassium channel KCNH2 (Homo sapiens) (UniProt Q12809); assay: Human Ether-a-go-go-Related Gene (hERG) channel small molecule antagonists: fluorescence cell-based qHTS assay (AID 1671200)
Procedure, shortened: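 Read-out: thallium influx as a surrogate for potassium, tracked as fluorescence (480 nm ex/540 nm em) every second for 2 min after Stimulus Buffer addition in dye-loaded hERG-U2OS cells.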

[12] = molecular target: Cytochrome P450 3A4 (Homo sapiens) (UniProt P08684); assay: Cytochrome P450 Family 3 Subfamily A Member 4 (CYP3A4) small molecule antagonists: luciferase reporter qHTS assay (AID 1671201)
Procedure, shortened: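 Luminescent readout (RLU) proportional to CYP3A4 activity, from luciferin generated off a proluciferin substrate. Enzyme–substrate mix plus compound 10 min at room temp, NADPH regeneration 1 h, detection reagent 20 min.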

[13] = molecular target: Nuclear receptor subfamily 1 group I member 2 (Rattus norvegicus) (UniProt Q9R1A7); assay: Rat pregnane X receptor (rPXR) activation by small molecules, qHTS assay (AID 1346983); settings: rPXR luciferase reporter cells, One-Glo luminescence, 24 h; stronger effect = higher value; also: nearly all actives have a fitted effect of over 20% in size
Procedure, shortened: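 Cell-based rPXR activation assay: rPXR cells, 2,000 per well, rested 5hr at 37 C, then exposed to compounds in DMSO for 24 hr at 37 C. Luciferase activity read by One-Glo luminescence after 30 min at room temperature.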

[14] = molecular target: Nuclear receptor subfamily 1 group I member 2 (Homo sapiens) (UniProt O75469); assay: CYP3A4 induction through human pregnane X receptor (PXR) by small molecules, qHTS assay (AID 1346984); also: nearly all actives have a fitted effect of over 40% in size
Procedure, shortened: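 qHTS, concentration-response format: HepG2 DPX-2 line, PXR/CYP3A4-luc. Exposure 24 h, 37C. Substrate Luciferin-IPA 3uM final, 3 h. Detection One-Glo, 30 min RT.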

[15] = molecular target: Nuclear receptor subfamily 1 group I member 2 (Homo sapiens) (UniProt O75469); assay: Human pregnane X receptor (PXR) activation by small molecules, qHTS assay (AID 1346985); also: nearly all actives have a fitted effect of over 40% in size
Procedure, shortened: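 DPX-2 cells (HepG2 co-transfected with a PXR response element and a CYP3A4-promoter luciferase construct) were seeded at 2,000 per well, rested 5 hr at 37C, then exposed to DMSO-dissolved compounds for 24 hr. Activation was read as luciferase luminescence.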
% is scaled to controls: 0 for no effect and ±100 for the full control effect.

Cytochrome P450 2C19 (Homo sapiens), sequence (P33261 whole entry, looked up): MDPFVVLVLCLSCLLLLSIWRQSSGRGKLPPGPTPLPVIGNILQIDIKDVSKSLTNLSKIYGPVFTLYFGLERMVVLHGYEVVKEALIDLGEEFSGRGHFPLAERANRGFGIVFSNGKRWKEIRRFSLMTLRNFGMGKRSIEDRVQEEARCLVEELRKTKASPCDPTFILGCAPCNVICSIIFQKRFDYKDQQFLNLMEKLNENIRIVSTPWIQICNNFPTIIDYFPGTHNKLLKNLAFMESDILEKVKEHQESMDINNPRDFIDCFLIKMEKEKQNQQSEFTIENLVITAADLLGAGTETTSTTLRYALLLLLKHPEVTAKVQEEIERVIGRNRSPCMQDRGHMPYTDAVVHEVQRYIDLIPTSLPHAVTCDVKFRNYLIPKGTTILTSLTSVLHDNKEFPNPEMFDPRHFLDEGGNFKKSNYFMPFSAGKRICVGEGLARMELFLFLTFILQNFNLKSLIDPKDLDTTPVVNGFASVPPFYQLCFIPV
Cytochrome P450 1A2 (Homo sapiens), sequence (P05177 whole entry, looked up): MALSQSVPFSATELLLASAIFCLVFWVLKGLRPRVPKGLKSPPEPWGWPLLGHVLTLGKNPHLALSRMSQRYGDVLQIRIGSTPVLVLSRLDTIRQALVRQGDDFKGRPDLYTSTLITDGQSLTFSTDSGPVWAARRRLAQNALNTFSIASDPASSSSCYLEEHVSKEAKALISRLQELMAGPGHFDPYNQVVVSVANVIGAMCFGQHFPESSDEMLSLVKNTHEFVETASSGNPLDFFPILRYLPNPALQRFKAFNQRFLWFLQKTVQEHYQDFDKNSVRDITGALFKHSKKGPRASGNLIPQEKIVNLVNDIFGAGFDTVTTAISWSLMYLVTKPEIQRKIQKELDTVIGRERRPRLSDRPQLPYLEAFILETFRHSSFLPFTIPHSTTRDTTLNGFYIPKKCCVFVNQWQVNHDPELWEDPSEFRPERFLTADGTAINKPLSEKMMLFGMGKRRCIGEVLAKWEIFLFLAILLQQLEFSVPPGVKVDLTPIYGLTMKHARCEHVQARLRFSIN
Cytochrome P450 2C9 (Homo sapiens), sequence (P11712 whole entry, looked up): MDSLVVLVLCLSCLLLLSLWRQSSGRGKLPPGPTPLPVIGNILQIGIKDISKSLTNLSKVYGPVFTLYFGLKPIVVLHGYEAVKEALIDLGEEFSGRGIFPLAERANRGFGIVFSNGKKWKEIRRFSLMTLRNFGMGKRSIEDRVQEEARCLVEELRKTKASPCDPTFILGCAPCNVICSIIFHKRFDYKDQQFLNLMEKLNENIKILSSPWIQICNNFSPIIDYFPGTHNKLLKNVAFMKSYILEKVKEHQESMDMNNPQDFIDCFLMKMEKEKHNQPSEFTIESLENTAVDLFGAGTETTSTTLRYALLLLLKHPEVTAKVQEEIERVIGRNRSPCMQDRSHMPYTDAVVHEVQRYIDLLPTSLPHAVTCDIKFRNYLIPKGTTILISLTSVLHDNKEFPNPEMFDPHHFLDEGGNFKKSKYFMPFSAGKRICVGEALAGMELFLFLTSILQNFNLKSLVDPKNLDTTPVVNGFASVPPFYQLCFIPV
Nuclear receptor subfamily 1 group I member 2 (Homo sapiens), sequence (O75469 whole entry, looked up): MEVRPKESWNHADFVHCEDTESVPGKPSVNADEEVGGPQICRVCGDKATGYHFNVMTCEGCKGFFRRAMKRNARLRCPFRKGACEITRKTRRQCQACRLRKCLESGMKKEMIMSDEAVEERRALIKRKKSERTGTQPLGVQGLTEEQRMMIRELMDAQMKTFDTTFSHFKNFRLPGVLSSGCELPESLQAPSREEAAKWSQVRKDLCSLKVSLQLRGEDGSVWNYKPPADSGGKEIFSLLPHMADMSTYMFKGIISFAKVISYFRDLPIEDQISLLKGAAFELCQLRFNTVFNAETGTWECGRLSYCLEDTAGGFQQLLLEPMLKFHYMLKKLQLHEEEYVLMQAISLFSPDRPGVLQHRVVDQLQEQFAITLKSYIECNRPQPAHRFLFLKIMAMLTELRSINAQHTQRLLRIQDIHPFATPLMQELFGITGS
Voltage-gated inwardly rectifying potassium channel KCNH2 (Homo sapiens), sequence (Q12809 whole entry, looked up): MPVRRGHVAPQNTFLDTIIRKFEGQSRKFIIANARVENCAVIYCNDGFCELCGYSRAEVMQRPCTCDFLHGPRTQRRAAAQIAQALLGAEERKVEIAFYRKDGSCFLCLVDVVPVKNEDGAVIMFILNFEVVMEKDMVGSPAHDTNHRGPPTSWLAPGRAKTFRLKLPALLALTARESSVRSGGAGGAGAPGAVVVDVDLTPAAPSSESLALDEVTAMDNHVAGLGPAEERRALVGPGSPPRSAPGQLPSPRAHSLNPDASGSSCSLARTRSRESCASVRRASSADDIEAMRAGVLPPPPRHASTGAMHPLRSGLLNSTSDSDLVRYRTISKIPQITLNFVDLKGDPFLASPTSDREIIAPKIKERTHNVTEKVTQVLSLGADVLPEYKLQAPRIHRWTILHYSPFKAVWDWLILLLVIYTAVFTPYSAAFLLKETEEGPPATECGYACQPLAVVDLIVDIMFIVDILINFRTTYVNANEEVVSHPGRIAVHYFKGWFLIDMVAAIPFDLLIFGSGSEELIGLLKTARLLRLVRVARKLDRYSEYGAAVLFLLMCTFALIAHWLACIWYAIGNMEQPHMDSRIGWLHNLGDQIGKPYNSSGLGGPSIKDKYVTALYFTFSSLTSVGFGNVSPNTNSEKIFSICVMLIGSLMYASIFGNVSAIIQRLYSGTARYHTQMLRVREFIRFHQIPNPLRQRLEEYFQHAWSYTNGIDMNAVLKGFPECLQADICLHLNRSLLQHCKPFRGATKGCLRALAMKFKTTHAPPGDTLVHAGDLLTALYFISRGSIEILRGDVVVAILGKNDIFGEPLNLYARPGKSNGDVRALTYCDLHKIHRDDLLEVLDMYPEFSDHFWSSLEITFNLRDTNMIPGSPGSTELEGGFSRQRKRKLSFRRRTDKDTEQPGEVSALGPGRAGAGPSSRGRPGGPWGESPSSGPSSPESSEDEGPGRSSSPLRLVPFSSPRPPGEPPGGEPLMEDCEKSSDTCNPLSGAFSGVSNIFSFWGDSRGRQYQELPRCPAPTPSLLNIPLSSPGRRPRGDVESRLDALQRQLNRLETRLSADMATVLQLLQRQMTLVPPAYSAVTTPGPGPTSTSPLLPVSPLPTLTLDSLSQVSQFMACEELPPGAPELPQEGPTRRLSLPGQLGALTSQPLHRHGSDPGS
Cytochrome P450 2D6 (Homo sapiens), sequence (P10635 whole entry, looked up): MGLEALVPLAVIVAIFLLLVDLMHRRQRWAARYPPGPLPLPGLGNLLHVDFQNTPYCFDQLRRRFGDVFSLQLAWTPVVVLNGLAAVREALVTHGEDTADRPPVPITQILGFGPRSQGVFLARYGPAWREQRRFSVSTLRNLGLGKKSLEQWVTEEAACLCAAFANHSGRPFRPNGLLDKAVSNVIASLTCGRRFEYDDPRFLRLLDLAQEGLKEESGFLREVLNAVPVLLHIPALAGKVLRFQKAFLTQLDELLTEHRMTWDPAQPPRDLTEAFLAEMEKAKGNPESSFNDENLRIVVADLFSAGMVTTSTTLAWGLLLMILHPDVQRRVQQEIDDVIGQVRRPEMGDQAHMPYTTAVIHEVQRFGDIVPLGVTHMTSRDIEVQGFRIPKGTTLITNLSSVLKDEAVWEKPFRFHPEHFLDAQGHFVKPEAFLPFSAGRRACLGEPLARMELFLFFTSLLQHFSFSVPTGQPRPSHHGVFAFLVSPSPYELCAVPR
Cytochrome P450 3A4 (Homo sapiens), sequence (P08684 whole entry, looked up): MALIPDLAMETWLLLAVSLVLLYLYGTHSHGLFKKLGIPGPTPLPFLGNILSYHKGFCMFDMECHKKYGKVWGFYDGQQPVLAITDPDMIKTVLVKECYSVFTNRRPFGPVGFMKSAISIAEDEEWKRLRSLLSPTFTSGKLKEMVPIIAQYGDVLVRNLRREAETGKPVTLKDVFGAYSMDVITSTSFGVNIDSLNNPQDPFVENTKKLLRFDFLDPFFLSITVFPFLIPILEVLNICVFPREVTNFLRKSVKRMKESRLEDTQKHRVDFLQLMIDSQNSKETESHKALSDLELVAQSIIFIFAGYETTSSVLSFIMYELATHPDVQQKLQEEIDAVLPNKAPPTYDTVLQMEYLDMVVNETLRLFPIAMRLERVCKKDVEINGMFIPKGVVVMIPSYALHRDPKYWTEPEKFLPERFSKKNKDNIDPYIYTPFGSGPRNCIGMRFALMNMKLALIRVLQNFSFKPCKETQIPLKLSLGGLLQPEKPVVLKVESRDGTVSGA
Nuclear receptor subfamily 1 group I member 2 (Rattus norvegicus), sequence (Q9R1A7 whole entry, looked up): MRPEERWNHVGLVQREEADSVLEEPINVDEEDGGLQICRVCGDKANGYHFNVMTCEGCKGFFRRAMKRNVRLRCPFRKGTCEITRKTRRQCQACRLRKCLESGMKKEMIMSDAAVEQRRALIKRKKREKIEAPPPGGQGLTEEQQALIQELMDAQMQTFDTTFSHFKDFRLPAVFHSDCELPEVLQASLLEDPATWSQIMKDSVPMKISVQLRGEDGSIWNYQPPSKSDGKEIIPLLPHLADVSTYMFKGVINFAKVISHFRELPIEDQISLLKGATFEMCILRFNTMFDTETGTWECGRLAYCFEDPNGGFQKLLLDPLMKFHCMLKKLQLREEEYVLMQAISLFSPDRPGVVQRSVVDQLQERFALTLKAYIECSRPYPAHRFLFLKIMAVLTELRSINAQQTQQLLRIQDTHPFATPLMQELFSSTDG

CC(NC(CCc1ccccc1)C(=O)O)C(=O)N1C(=O)N(C)CC1C(=O)O (stereo not given)
inactive: Potency [1] | Potency [2] | Potency [3] | outcome [4] | Potency [5] | Potency [6] | Potency [7] | Potency [8] | Potency [9] | Potency [10] | Potency [11] | Potency [12]

COC(=O)NN
inactive: Potency [1] | Potency [2] | Potency [3] | outcome [4] | Potency [5] | Potency [6] | Potency [7] | Potency [9] | Potency [10] | Potency [11] | Potency [12]

CCCCCSCCCCC
inactive: Potency [1] | Potency [2] | Potency [3] | outcome [4] | Potency [5] | Potency [6] | Potency [8] | Potency [9] | Potency [10] | Potency [11] | Potency [12]

N=C(N)c1ccccc1
inactive: Potency [1] | Potency [2] | Potency [3] | outcome [4] | Potency [5] | Potency [6] | Potency [8] | Potency [9] | Potency [10] | Potency [11] | Potency [12]

Nc1ccccc1S(=O)(=O)O
inactive: Potency [1] | Potency [2] | Potency [3] | outcome [4] | Potency [5] | Potency [6] | Potency [7] | Potency [8] | Potency [10] | Potency [11] | Potency [12]

O=C1CCCN1C1CCCCC1
active: Potency [7] 35.6 µM
inactive: Potency [1] | Potency [2] | Potency [3] | outcome [4] | Potency [5] | Potency [6] | Potency [9] | Potency [11] | Potency [12]

Cc1ccc(C#N)cc1
inactive: Potency [1] | Potency [2] | Potency [3] | outcome [4] | Potency [5] | Potency [6] | Potency [7] | Potency [10] | Potency [11] | Potency [12]
active: Potency [8] 34.4 µM

CCCCCCOC(=O)CCCCC(=O)OCCCCCC
active: Potency [9] 31.7 µM
inactive: Potency [1] | Potency [2] | Potency [3] | outcome [4] | Potency [5] | Potency [6] | Potency [8] | Potency [10] | Potency [11] | Potency [12]

CN(C(=O)c1c(O)c2ccccc2n(C)c1=O)c1ccccc1
inactive: Potency [1] | Potency [2] | Potency [3] | outcome [4] | Potency [5] | max activation [13] -3.59% | Potency [7] | Potency [8] | Potency [10] | Potency [11] | Potency [12]

NCCCNCCSP(=O)(O)O
inactive: activity change, negative = cytotoxicity [1] 7.22% [at 8.39 µM] | caspase activation [2] -1.36% [at 8.39 µM] | activity change, negative = cytotoxicity [3] 5.53% [at 8.39 µM] | caspase-3/7 activation [4] 0.0901% [at 8.39 µM] | activity change, negative = cytotoxicity [5] 1.15% [at 8.39 µM] | activation [6] -4.2% [at 8.39 µM] | activity change, negative = inhibition [8] -2.49% [at 10.5 µM] | activity change, negative = inhibition [9] 10.3% [at 10.5 µM] | activity change, negative = inhibition [10] -21.8% [at 10.5 µM] | activity change, negative = inhibition [11] -1.01% [at 6.97 µM] | activity change, negative = inhibition [12] 5.88% [at 10.5 µM]

Cc1ccc(=O)n(-c2ccccc2)c1
inactive: Potency [1] | Potency [2] | Potency [3] | outcome [4] | Potency [5] | Potency [6] | Potency [7] | Potency [9] | Potency [10] | Potency [11] | Potency [12]

CC(C)NCCCC1(C(N)=O)c2ccccc2-c2ccccc21
inactive: Potency [1] | Potency [2] | Potency [3] | outcome [4] | Potency [5] | Potency [8] | Potency [10] | Potency [11]
active: Potency [6] 23.7 µM | Potency [7] 2.45 µM

O=C(O)CCCl
active: Potency [6] 61.9 µM
inactive: Potency [1] | Potency [2] | Potency [3] | outcome [4] | Potency [5] | Potency [8] | Potency [9] | Potency [11] | Potency [12]

NC(=O)COCCN1CCN(C(c2ccccc2)c2ccc(Cl)cc2)CC1 (stereo not given)
inactive: Potency [1] | Potency [2] | Potency [3] | outcome [4] | Potency [5] | Potency [6] | Potency [7] | Potency [8] | Potency [9] | Potency [10] | Potency [12]

CCCCC/C=C\CCC=O
inactive: Potency [1] | Potency [2] | Potency [3] | outcome [4] | Potency [5] | Potency [6] | Potency [11] | Potency [12]
active: Potency [8] 63.3 µM

NS(=O)(=O)c1ccccc1Cl
inactive: Potency [1] | Potency [2] | Potency [3] | Potency [5] | Potency [6] | Potency [8] | Potency [9] | Potency [10] | Potency [11] | Potency [12]

O=C(O)CN(CCOCCOCCN(CC(=O)O)CC(=O)O)CC(=O)O
inactive: activity change, negative = cytotoxicity [1] 6.91% [at 0.349 µM] | caspase activation [2] -0.864% [at 0.349 µM] | activity change, negative = cytotoxicity [3] 10.9% [at 0.349 µM] | activity change, negative = cytotoxicity [5] 2.16% [at 0.349 µM] | activation [6] -3.68% [at 0.349 µM] | activity change, negative = inhibition [8] -11.6% [at 0.435 µM] | activity change, negative = inhibition [9] 4.56% [at 0.435 µM] | activity change, negative = inhibition [10] -6.73% [at 0.435 µM] | activity change, negative = inhibition [11] 0.825% [at 0.29 µM] | activity change, negative = inhibition [12] 0.649% [at 0.435 µM]

CCOC(=O)C(=O)OCC
inactive: Potency [1] | Potency [2] | Potency [3] | Potency [5] | Potency [6] | Potency [8] | Potency [9] | Potency [10] | Potency [11] | Potency [12]
active: Potency [7] 31.7 µM

C=C(C)C(=O)OCCCCCCCC(C)C
inactive: Potency [2] | outcome [4] | Potency [7] | Potency [9] | Potency [11] | Potency [12]
active: Potency [1] 976 nM | Potency [3] 1.09 µM | Potency [6] 0.87 µM | Potency [8] 71.5 µM

COc1c(N2C[C@@H]3CCCN[C@@H]3C2)c(F)cc2c(=O)c(C(=O)O)cn(C3CC3)c12
inactive: Potency [1] | Potency [2] | Potency [3] | Potency [5] | Potency [6] | max activation [13] -3.75% | Potency [14] | Potency [15] | Potency [7] | Potency [8] | Potency [9] | Potency [10] | Potency [11] | Potency [12]

COC(=O)C1=C(C)NC(C)=C(C(=O)OC)C1c1ccccc1[N+](=O)[O-]
48.6 µM (active) and inactive: Potency [1]
inactive: Potency [2]
active: Potency [3] 48.6 µM and 26.6 µM
30.7 µM (active) and inactive: Potency [5]
